NLRP3 yeast inh: NALP3 inhibition in yeast; Yeast reconstituted NLRP3/ASC/caspase-1, beta-gal luminescence, 24 h; inhibition, % at 10 µM; 330,000 compounds, 0.39% hits;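 active = inhibition of 50% or more; inactive = inhibition below 50%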
tim23-1 inh: growth inhibitors of tim23-1 mutant yeast | S. cerevisiae tim23-1 growth, BacTiter-Glo luminescence, 24 h | inhibition, % at 20 µM | 330,000 compounds, 1.3% hits;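 active = growth inhibition of the mutant yeast at or above 50%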;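 also: temperature-sensitive mutant grown at 25 °C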
TIM10 inh: TIM10 yeast growth inhibition; S. cerevisiae TIM10 strain growth, BacTiter-Glo luminescence, 24 h; inhibition, % at 10 µM; 330,000 compounds, 1.4% hits; AID 463195;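 active = inhibition of 40% or more at the single tested concentration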;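 also: wild-type TIM10 isogenic control strain grown at permissive 25 °C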
tim10-1 inh: growth inhibitors of tim10-1 mutant yeast; 330,000 compounds, 2.2% hits; S. cerevisiae tim10-1 ts strain growth, BacTiter-Glo, 24 h; inhibition, % at 20 µM;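 active = inhibition of at least 40%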;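 also: mutant grown at 25 °C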
PfHsp90 yeast 2: growth inhibition of yeast expressing Plasmodium Hsp90; S. cerevisiae expressing PfHsp90, BacTiter-Glo ATP, 48 h; yeast lacking PDR1 and PDR3 efflux regulators; inhibition, % at 9.4 µM; 310,000 compounds, 0.32% hits; AID 504621;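 active = every replicate shows inhibition above about 80%, whatever the replicate mean, limit read from the data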
tim10-1 conf: tim10-1 yeast growth inhibition, confirmed. shares compounds with tim10-1 inh. S. cerevisiae tim10-1 ts strain growth, BacTiter-Glo, 24 h. inhibition, % at 20 µM. 7,400 compounds, 56% hits. AID 463213;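 active = inhibition of yeast growth at or above a set limit in either of two repeat tests at 20 µM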;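 also: tim10-1 mutant grown at permissive 25 °C to find synthetic lethal compounds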
Numbers stand for hits; - = inactive; . = no result given. An excerpt weighted towards active compounds, which were near 3.7% of everything screened.

SMILES	NLRP3 yeast inh	tim23-1 inh	TIM10 inh	tim10-1 inh	PfHsp90 yeast 2	tim10-1 conf
O=[N+]([O-])c1cc(F)cc(F)c1Nc1cc(F)cc(F)c1	.	.	.	.	-	.
O=C(NC(=S)NC1CCCC1)c1ccccc1Br	-	-	-	-	-	.
CC1(C)CCCN(C(=O)c2ccc3c(c2NCCO)C(=O)c2ccccc2C3=O)C1	-	-	-	43	-	-
O=C(CNC(=O)C1COc2ccccc2O1)N/N=C\c1ccc(Br)cc1 (stereo not given)	-	-	-	60	-	-
O=C(NCCc1ccc(Cl)cc1)C1CCN(S(=O)(=O)c2cccs2)CC1	-	-	-	50	-	40
Cc1nc(NC(C)(C)CO)c([N+](=O)[O-])cc1[N+](=O)[O-]	-	-	-	-	-	.
CC[C@]12c3[nH]c4ccc(OC)cc4c3CCN1C(=O)C(CC(=O)NCCCN(C)C)C[C@@H]2C(=O)N1CCN(C(=O)c2ccco2)CC1 (stereo not given in full)	.	-	-	-	-	.
CCOc1ccc2c(c1)C(=O)c1cc(OCC(=O)O)ccc1-2	-	-	-	-	-	.
CC(C)(C)OC(=O)NCC12C=CC(O1)C1C(=O)N(Cc3ccccc3)C(=O)C12 (stereo not given)	-	-	-	-	-	.
COc1ccc(NC(=O)CN2C(=O)NC3(CCCCCC3)C2=O)cc1Cl	-	-	-	-	-	.
O=C(NC(=S)Nc1cccc([N+](=O)[O-])c1)c1ccco1	-	-	-	-	-	.
Cc1cccc(NS(=O)(=O)c2cccc(C(=O)NCC3(N4CCOCC4)CCCCC3)c2)c1	.	.	.	.	-	.
O=C(CCCCCN1C(=O)[C@@H]2Cc3ccccc3CN2C1=O)Nc1cccc(F)c1	-	-	-	45	-	-
COc1cccc(N2C(=O)C3CCCN3C2=S)c1 (stereo not given)	-	-	-	-	-	.
Cc1ccc(-c2csc(=S)n2CC(=O)OCC(=O)NCc2ccco2)cc1	-	-	-	41	.	-
CCCCCCCCCCOC(=O)Cn1c(COc2ccccc2OC)[n+](C)c2ccccc21	-	-	-	46	-	65
CC1Cc2ccccc2N1C(=O)CSc1nnnn1Cc1ccccc1 (stereo not given)	-	-	-	60	-	45
CCN(CC)CCOc1ccc2c(c1)C(=NO)c1cc(OCCN(CC)CC)ccc1-2	-	-	-	-	-	.
Cc1cc(C)c(NC(=O)c2cccc3c2C(=O)N(C2CCCCC2)C3)c(C)c1	-	-	-	49	-	-
N#Cc1nc(-c2ccccc2F)oc1NCc1ccccc1	-	-	-	-	-	.
O=C(N/N=C/C=C/c1ccc([N+](=O)[O-])cc1)C1COc2ccccc2O1 (stereo not given)	-	-	-	51	-	37
O=C(c1ccco1)N1CCN(c2ncnc3scc(-c4cccs4)c23)CC1	-	-	-	45.6	-	-
Cc1cc(C)cc(NC(=O)c2ccc(Cn3nc(C)c(Cl)c3C)o2)c1	-	-	-	41	-	30
Cc1nn(-c2ccccc2)c2c1c(C)c(CCC(=O)N1CCOCC1)c(=O)n2C	-	-	-	41	-	-
CCn1c(CNc2cccc(Cl)c2)nnc1SCC(=O)OC1CCCCC1	-	-	-	-	-	.
SMILES	NLRP3 yeast inh	tim23-1 inh	TIM10 inh	tim10-1 inh	PfHsp90 yeast 2	tim10-1 conf
COC(=O)c1cncc(C)c1	-	-	-	-	-	.
CC(NC(=O)CNC(=O)c1ccccc1F)c1ccc(-n2ccnc2)cc1 (stereo not given)	-	-	-	-	-	.
Cc1ccc(/C=C2\SC(=S)N(CCCC(=O)NC3CCCC3)C2=O)cc1	-	-	-	-	-	.
Cc1nn(-c2ccc(Cl)cc2)c2[nH]c(CCl)cc(=O)c12	-	-	-	62.5	-	31.8
COCc1c(C(=O)OC)nnn1-c1ccc(C(F)(F)F)cc1[N+](=O)[O-]	-	-	-	-	-	.
Cc1cc(/C([O-])=C(/C(=S)Nc2ccc(F)cc2)[n+]2ccccc2)c(C)n1-c1ccc(F)cc1	-	-	-	-	-	.
CN1CC(c2ccccc2)C2(SC(=S)N(Cc3ccco3)C2=O)C12C(=O)Nc1ccccc12 (stereo not given)	-	-	-	44	.	-
COc1ccc(C(=O)C2CCCN(S(=O)(=O)c3ccccc3F)C2)c(C)c1 (stereo not given)	-	-	-	-	-	.
COc1cc(/C=C2\CC/C(=C\c3ccc(OCCO)c(OC)c3)C2=O)ccc1OCCO	-	-	-	49.2	-	40.2
CCOC(=O)CC(=O)CSc1nc2cc(C)ccc2cc1C	-	-	-	44	-	-
C/C(=N\NC(=O)c1cc2c(s1)CCC(C)C2)c1ccncc1 (stereo not given)	-	-	-	54	-	32
O=S(=O)(c1cccc(-c2cn3cc(Cl)ccc3n2)c1)N1CCOCC1	-	-	-	42	-	32
CCCCCCC(=O)c1c(C)[nH]c(C(=O)OCC)c1C	-	-	-	40.5	-	-
O=C(Nc1nc2ccccc2n1CCN1CCOCC1)c1cn(-c2ccccc2)nc1-c1ccccc1	-	-	-	42	-	32
Cc1cc(C)cc(Nc2ncc3c(n2)CC(c2ccco2)CC3=O)c1 (stereo not given)	-	-	-	45	-	33
O=C(Nc1nncs1)c1cc2c(s1)CCC2	-	-	-	-	-	.
CNC(=S)N(CCN(C)C)Cc1cc2cc3c(cc2[nH]c1=O)OCO3	-	-	-	-	-	.
COc1ccc(NC(=O)Nc2cc3oc4ccccc4c3cc2OC)cc1	-	-	-	-	-	.
CCOC(=O)CC(=O)CSc1nc2c(c(-c3cccs3)c1C#N)CCC2	-	-	-	42	-	33
O=S(=O)(c1ccc(-c2cn3ccccc3n2)cc1)N1CCOCC1	-	-	-	-	-	.
Cc1c(OCc2ccccc2)c(=O)ccn1Cc1ccccc1	-	-	-	-	-	.
CC(=O)c1cccc(NC(=O)CSc2n[nH]c(=O)n2C2CC2)c1	-	-	-	-	.	.
CNC1=C(N(C(C)=O)c2ccc(Br)cc2)C(=O)c2ccccc2C1=O	.	.	.	.	-	.
CCn1c(COc2cccc(C)c2)nnc1SCC(=O)CC(=O)Nc1ccccc1OC	-	-	-	48	-	-
COc1cc(CCC(=O)OCC(=O)Nc2cc(S(=O)(=O)N3CCOCC3)ccc2Cl)cc(OC)c1OC	.	.	.	.	-	.
c1ccc(CN2c3ccccc3-c3nc4ccccc4n3C2c2ccccn2)cc1 (stereo not given)	-	-	-	-	-	.
CC(C)n1c(O)c(N=NC(=O)C2COc3ccccc3O2)c2ccccc21 (stereo not given)	-	-	-	48	-	-
CC1CCC/C(=C\c2ccc(O)cc2)C1=O (stereo not given)	-	-	-	-	-	.
Cn1c(NCc2c(O)ccc3ccccc23)nc2ccccc21	-	-	-	45	.	33

Assay outcomes from PubChem.
